Measured values reported in PubChem BioAssay (NCATS).
Where “and” joins values, the source holds several entries; their conditions need not be identical. Equal values may be shown once. Inconclusive results are not listed. Calls of active or inactive are those of the source. Unless noted, the call rests on the fitted dose curve; in most records, active means well fitted curve in either direction with a large enough effect (not every such curve was filed as active); inconclusive means small, poorly fitted or top-dose-only effect, or another doubt; inactive means flat fitted curve, though single readings scatter.

Legend:
[1] = tested on: HIV-1 nucleocapsid protein NCp7 (binding to TG oligonucleotide); assay: HIV Nucleocapsid (AID 346; call rule not given here;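 further: potency means the concentration at half of the fitted maximal effect; potency is for inhibitors that block NC binding and lower polarization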); conditions: HIV-1 NC / fluorescein-TGTGTGTG probe, fluorescence polarization
Outline: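 Fluorescence polarization readout: labelled TG4xF oligo (10 nM) with 100 nM nucleocapsid protein, high-salt (250mM NaCl) Hepes pH 7.5 buffer containing zinc and fresh reducing agents. Compounds added by pin tool; incubation 1 hr, room temperature.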

[2] = target: Lysosomal acid glucosylceramidase (Homo sapiens) (UniProt P04062); assay: Glucocerebrosidase-p2 (AID 348; in the data active means potency below about 10 µM; further: potency means the concentration at half of the fitted maximal effect); conditions: purified GBA, blue fluorogenic substrate, 40 min
Outline: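 Compounds titrated from 0.6 nM upwards against 0.2 nM enzyme in pH 5.9 citric acid/KH2PO4, taurocholate, tween-20; blue fluorogenic substrate 80 uM, 40 min room temperature, stopped and read Ex 365/Em 440 for AC50.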

[3] = AP1 Signaling Pathway (AID 357); conditions: ME-180 AP-1-bla reporter, EGF-induced, beta-lactamase ratio, 5 h; series mostly up to 17.2 µM;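 further: ME-180 reporter cells stimulated with EGF at its EC50 level; on the % scale 0 is the no-effect control and ±100 the full control effect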
Outline: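 Titration-series screen for positive or negative modulators of EC50 EGF-induced signaling in ME-180 cells carrying an AP-1-driven beta-lactamase reporter. After 5 hours at 37 degrees Celsius, CCF4 460nm/530nm emission ratio gave %Activity; AC50 values derived.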

[4] = target: Cytochrome P450 1A2 (Homo sapiens) (UniProt P05177); assay: p450-cyp1a2 (AID 410; calls by dose curve;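 further: -100% = full effect of reference inhibitor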); conditions: recombinant CYP1A2, luciferin-ME demethylation, luminescence; series mostly up to 25.6 µM
Outline: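 Human CYP1A2 (20nM) demethylated Luciferin-ME at its Km (100uM) in 100mM KPO4. After 10 min compound preincubation, NADPH regeneration ran the reaction 60 min at room temperature. Luciferin was read by luminescence, normalized to 57 uM furafylline.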

[5] = NFAT Signaling Pathway (AID 444); conditions: Jurkat NFAT-bla M1, carbachol, beta-lactamase ratio, 5 h;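 further: carbachol stimulus at about its EC50 of 1 µM final; on the % scale 0 is the no-effect control and ±100 the full control effect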
Outline: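 Read-out: CCF4 FRET ratio (460 nm/530 nm) after 1 h RT dye loading, used for %activity and AC50 from titration series. Cells: Jurkat NFAT-β-lactamase/M1 line, treated with compound plus 1 uM carbachol for 5 h, 37 °C.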

[6] = Stat Signaling Pathway (AID 446); conditions: ME-180 SIE beta-lactamase reporter, IL-6 stimulated, 5 h; series mostly up to 17.2 µM;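 further: ME-180 cervical cancer cells given 40 pM IL-6 alongside compound; SIE-controlled beta-lactamase reporter measured as 460/530 nm FRET emission ratio; on the % scale 0 is the no-effect control and ±100 the full control effect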
Outline: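 Reporter line: ME-180 cervical carcinoma, SIE-beta-lactamase. Treatment: compound with 40 pM IL-6, 5 hrs, 37 C, in low-serum OPTI-MEM with 10 mM HEPES pH 7.3. Detection: 460/530 nm fluorescence.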

[7] = target: Glucocorticoid receptor (Homo sapiens) (UniProt P04150); assay: GR-EFC Redistribution (AID 451; calls by dose curve; further: potency means the concentration at half of the fitted maximal effect); conditions: CHO-K1 GR-EFC translocation, beta-gal luminescence, 2 h
Outline: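 Translocation of GR-ED fusion to nuclear EA restores b-gal, read by luminescence after 1 h room-temperature detection. Engineered CHO-K1 biosensor cells, 1,000/well, exposed 2 h at 37 C to titrations up to 46 uM final.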

[8] = target: Mitogen-activated protein kinase 10 (Mus musculus) (UniProt Q61831); assay: JNK3 AlphaScreen Assay (AID 530); conditions: JNK3 lysate, c-Jun phosphorylation; series mostly up to 57.1 µM;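 further: kinase came from lysate of stimulated human HepG2 cells; signal reports phosphorylation of biotinylated GST-cJun 1-79 at Ser73 with 10 µM ATP; on the % scale 0 is the no-effect control and ±100 the full control effect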
Outline: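 Room-temperature AlphaScreen kinase assay; pre-activated HepG2 lysate as JNK3 source, biotin-GST-cJun(1-79) substrate, 10 uM ATP, compound 15 min preincubation.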

[9] = target: 3',5'-cyclic-AMP phosphodiesterase 4B (Homo sapiens) (UniProt Q07343); assay: qHTS Assay for Inhibitors of PDE-IV (AID 607; active means well fitted activation curve with a large enough effect in the main read-out, with a control signal flat, not every such curve was filed as active; further: % of control where 0% means no effect); conditions: HEK293 ACTOne CNG channel cells, membrane potential fluorescence; series mostly up to 22.9 µM
Outline: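 Cell-based read-out of cAMP via a modified cyclic nucleotide-gated channel and membrane potential dye (535/590 nm) in HEK293 cells expressing PDE4 endogenously. Compounds tested up to 22.9 uM final; 100 uM RO 20-1724 reference.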

[10] = target: Cytochrome P450 3A4 (Homo sapiens) (UniProt P08684); assay: qHTS Assay for Activators of Cytochrome P450 3A4 (AID 885; active means well fitted curve in the direction sought with a large enough effect; an effect the other way counts as inactive or inconclusive; further: nearly all actives have a fitted effect of over 65% in size); conditions: recombinant CYP3A4, Luciferin-PPXE luminescence, 60 min; series mostly up to 57.1 µM
Outline: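 Signal was normalized against complete inhibition by 57 uM ketoconazole. The reaction used 20nM CYP3A4 with 25uM Luciferin-PPXE, 10-min compound preincubation and a 60-min NADPH-supported step at RT.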

[11] = qHTS Assay for Lipid Storage Modulators (AID 1519; calls by dose curve); conditions: Drosophila S3 cells, BODIPY lipid droplet/cell ratio, laser cytometry, cells loaded with oleic acid
Outline: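 Cells seeded at 5,000 per well were treated with compounds over a concentration series and loaded with oleic acid (400 uM, as added). Lipid droplet fluorescence (488 nm excitation, 500-530 nm channel) was read by laser-scanning cytometry and normalized to 20 uM Triacsin C.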

[12] = target: Glucocorticoid receptor (Homo sapiens) (UniProt P04150); assay: GR-GFP Redistribution (AID 450;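 active means compounds whose dose series gives a full or clear partial fitted curve of increased nuclear translocation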; further: potency means the concentration at half of the fitted maximal effect); conditions: U2OS GR-GFP nuclear translocation, laser cytometry, 2 h
[13] = target: Ubiquitin carboxyl-terminal hydrolase 1 (Homo sapiens) (UniProt O94782); assay: Inhibitors of USP1/UAF1: Pilot qHTS (AID 504865; active means well fitted curve in the direction sought with a large enough effect; an effect the other way counts as inactive or inconclusive;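 further: rhodamine fluorescence freed from ubiquitin-rhodamine substrate followed over time; top concentration of the series differs between compounds; on the % scale 0 is the no-effect control and ±100 the full control effect; nearly all actives have a fitted effect of over 35% in size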); conditions: purified USP1/UAF1, Ub-rhodamine cleavage fluorescence; series mostly up to 114 µM
Outline: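 1nM USP1/UAF1 + cpd, 15 min RT; start w/ Ub-Rho 150nM final; kinetic FL 480/540 nm, 6 reads q60 s. Buffer 50mM HEPES pH 7.8, 0.5mM EDTA, 1mM TCEP, 0.01% Tween-20, 0.1 mg/ml BSA.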

[14] = Confirmation and Secondary Assay for Modulators of Hemoglobin Beta Chain Splicing at IVS2 654 locus (AID 910; active means well fitted curve in the direction sought with a large enough effect; an effect the other way counts as inactive or inconclusive;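 further: HeLa cells stably carrying EGFP split by mutant beta-globin IVS2-654 intron; per-well total GFP intensity by laser scanning cytometry after 2-day treatment; % of control where 0% means no effect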); conditions: HeLa EGFP-654 splicing reporter, GFP fluorescence, 48 h; series mostly up to 46.1 µM
Outline: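 Readout: per-well total peak green fluorescence (488 nm ex, 500–520 nm em) from objects 5–250 µm, reflecting correct splicing of an EGFP-654 reporter. Compounds were applied for 2 days at 37 °C to overnight-plated HeLa EGFP-654 cells; controls were DMSO and 500 nM IVS2-654 PNA.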

[15] = Confirmation and Secondary Assay for Modulators of Hemoglobin Beta Chain Splicing at IVS2 705 locus (AID 930; active means well fitted curve in the direction sought with a large enough effect; an effect the other way counts as inactive or inconclusive;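 further: HeLa cells stably expressing the EGFP-705 splicing reporter; GFP fluorescence per well restored by corrected splicing of the IVS2-705 intron in EGFP; % of control where 0% means no effect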); conditions: HeLa EGFP-705 splicing reporter, GFP fluorescence, 48 h; series mostly up to 46.1 µM
Outline: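 Per-well GFP, captured at 1 x 8 µm resolution with 488 nm excitation, served as the read-out for HeLa EGFP-705 cells incubated 2 days with test compound versus DMSO.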

[16] = qHTS Assay for Identification of Small Molecule Inducers of Hypoxia Response (AID 2120; active means well fitted curve in the direction sought with a large enough effect in the signal ratio, with a control signal flat, not every such curve was filed as active; the % refers to the signal ratio; further: 0% is about no effect); conditions: hypoxia response reporter cells, beta-lactamase ratio readout; series mostly up to 104 µM
Outline: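 HRE-beta-lactamase reporter in CellSensor HRE-bla ME-180 cells, 2500 cells/well in Opti-MEM with 0.5% dialyzed FBS; compounds tested as titration series, 17 h at 37 degrees C. CCF4 substrate 2.5 h at room temperature; AC50 from 460/530 nm ratio.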

[17] = target: Voltage-gated inwardly rectifying potassium channel KCNH2 (Homo sapiens) (UniProt Q12809); assay: qHTS Assay for Small Molecule Inhibitors of the Human hERG Channel Activity (AID 588834; active means well fitted curve in the direction sought with a large enough effect; an effect the other way counts as inactive or inconclusive;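 further: lower thallium flux fluorescence means stronger hERG block; nearly all actives have a fitted effect of over 50% in size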; further: potency means the concentration at half of the fitted maximal effect); conditions: U2OS BacMam hERG, FluxOR thallium flux fluorescence; series mostly up to 92.2 µM
Outline: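 Concentration-response qHTS measuring drop in thallium-sensitive dye signal. U2OS cells carrying BacMam hERG; compound exposure ~10 min, then stimulation buffer and 2 min read at 1 sec intervals.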

[18] = target: Cytochrome P450 3A4 (Homo sapiens) (UniProt P08684); assay: qHTS Assay for Inhibitors and Substrates of Cytochrome P450 3A4 (AID 884; active means well fitted curve in the direction sought with a large enough effect; an effect the other way counts as inactive or inconclusive; further: on the % scale 0 is the no-effect control and ±100 the full control effect; nearly all actives have a fitted effect of over 50% in size); conditions: recombinant CYP3A4, Luciferin-PPXE luminescence; series mostly up to 57.1 µM
Outline: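 20 nM human CYP3A4 with 25 uM Luciferin-PPXE (at KM) in 200 mM KPO4, preincubated 10 min with compound; NADPH regeneration started a 60 min RT reaction. Luciferin detected by luminescence, normalized to 57 uM ketoconazole as full inhibition.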

[19] = measured here: cell count channel max response
[20] = measured here: lipid channel max response

Cytochrome P450 1A2 (Homo sapiens), sequence (P05177 whole entry, looked up): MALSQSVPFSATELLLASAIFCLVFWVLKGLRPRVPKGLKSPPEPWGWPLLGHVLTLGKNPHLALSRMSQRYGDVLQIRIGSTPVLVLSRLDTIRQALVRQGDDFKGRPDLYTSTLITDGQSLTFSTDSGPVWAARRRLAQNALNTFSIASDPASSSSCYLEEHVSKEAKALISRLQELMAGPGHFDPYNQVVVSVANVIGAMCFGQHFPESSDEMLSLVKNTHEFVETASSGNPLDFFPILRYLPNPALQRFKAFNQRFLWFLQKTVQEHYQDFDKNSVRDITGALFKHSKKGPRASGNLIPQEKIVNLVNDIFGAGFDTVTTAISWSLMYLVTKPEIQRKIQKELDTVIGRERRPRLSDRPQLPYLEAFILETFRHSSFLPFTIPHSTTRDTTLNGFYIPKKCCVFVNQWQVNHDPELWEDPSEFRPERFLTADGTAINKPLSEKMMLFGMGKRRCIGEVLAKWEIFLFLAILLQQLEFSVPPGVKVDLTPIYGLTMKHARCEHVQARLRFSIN
Ubiquitin carboxyl-terminal hydrolase 1 (Homo sapiens), sequence (O94782 whole entry, looked up): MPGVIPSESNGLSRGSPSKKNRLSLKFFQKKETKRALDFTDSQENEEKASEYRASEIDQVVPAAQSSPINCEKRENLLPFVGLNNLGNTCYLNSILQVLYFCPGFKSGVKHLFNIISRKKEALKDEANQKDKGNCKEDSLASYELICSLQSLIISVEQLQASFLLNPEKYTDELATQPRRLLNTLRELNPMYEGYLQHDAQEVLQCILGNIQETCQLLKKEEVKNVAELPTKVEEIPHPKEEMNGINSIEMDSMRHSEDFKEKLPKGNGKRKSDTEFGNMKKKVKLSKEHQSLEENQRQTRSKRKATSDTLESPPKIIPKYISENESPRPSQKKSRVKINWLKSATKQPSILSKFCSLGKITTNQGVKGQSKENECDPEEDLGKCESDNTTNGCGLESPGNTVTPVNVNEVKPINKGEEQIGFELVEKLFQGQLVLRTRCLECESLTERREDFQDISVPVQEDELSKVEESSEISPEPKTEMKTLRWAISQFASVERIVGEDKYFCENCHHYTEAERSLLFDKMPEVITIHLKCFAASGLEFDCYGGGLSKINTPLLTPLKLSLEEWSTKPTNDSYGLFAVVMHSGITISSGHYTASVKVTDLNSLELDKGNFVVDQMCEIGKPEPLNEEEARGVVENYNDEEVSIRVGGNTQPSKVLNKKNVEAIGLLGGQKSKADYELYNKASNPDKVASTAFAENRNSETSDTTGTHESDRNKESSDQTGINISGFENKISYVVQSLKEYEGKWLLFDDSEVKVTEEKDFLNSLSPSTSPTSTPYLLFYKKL
3',5'-cyclic-AMP phosphodiesterase 4B (Homo sapiens), sequence (Q07343 whole entry, looked up): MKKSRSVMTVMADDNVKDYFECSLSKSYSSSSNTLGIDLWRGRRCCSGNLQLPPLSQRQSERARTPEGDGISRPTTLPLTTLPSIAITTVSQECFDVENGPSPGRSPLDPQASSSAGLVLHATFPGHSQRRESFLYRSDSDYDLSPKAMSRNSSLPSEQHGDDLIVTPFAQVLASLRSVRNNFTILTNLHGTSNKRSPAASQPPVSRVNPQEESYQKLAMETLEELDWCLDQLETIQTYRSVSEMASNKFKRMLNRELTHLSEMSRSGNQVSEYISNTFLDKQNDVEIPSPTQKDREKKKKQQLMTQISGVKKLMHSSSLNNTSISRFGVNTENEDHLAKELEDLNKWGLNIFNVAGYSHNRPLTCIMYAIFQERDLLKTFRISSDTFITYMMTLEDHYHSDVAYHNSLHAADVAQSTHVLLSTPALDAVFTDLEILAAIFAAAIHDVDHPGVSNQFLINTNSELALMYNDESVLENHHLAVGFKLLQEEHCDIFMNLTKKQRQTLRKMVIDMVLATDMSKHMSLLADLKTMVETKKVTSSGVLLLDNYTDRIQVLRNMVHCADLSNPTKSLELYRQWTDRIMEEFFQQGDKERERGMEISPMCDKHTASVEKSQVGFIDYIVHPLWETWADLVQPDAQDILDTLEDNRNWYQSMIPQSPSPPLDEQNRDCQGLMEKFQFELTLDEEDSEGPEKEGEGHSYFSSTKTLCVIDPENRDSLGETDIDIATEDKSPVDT
Cytochrome P450 3A4 (Homo sapiens), sequence (P08684 whole entry, looked up): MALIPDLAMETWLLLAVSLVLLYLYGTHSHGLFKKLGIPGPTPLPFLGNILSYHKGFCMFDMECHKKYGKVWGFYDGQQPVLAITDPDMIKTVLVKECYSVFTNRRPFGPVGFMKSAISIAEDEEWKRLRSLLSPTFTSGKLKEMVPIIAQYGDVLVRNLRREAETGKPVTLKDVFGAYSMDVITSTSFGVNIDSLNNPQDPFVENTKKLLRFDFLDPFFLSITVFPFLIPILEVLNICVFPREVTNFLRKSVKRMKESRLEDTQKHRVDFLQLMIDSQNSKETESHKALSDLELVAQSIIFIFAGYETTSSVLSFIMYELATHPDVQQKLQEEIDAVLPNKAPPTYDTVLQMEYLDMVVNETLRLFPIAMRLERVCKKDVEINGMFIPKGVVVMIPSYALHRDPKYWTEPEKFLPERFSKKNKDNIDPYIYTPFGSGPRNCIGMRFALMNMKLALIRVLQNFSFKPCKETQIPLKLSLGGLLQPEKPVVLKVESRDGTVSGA
Lysosomal acid glucosylceramidase (Homo sapiens), sequence (P04062 whole entry, looked up): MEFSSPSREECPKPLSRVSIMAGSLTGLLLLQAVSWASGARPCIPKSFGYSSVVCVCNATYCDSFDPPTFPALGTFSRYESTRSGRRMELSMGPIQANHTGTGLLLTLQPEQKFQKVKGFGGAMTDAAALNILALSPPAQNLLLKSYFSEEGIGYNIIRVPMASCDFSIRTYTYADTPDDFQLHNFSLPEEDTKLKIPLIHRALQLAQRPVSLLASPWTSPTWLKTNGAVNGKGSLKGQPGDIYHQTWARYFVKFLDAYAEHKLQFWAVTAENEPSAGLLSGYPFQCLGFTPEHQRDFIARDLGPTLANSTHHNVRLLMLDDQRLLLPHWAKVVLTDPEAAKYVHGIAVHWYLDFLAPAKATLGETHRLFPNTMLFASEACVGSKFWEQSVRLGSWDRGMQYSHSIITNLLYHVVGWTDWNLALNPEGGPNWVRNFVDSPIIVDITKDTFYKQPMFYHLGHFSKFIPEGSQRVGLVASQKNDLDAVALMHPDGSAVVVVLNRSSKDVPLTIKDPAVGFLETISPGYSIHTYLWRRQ
Glucocorticoid receptor (Homo sapiens), sequence (P04150 whole entry, looked up, the tested form may be a part): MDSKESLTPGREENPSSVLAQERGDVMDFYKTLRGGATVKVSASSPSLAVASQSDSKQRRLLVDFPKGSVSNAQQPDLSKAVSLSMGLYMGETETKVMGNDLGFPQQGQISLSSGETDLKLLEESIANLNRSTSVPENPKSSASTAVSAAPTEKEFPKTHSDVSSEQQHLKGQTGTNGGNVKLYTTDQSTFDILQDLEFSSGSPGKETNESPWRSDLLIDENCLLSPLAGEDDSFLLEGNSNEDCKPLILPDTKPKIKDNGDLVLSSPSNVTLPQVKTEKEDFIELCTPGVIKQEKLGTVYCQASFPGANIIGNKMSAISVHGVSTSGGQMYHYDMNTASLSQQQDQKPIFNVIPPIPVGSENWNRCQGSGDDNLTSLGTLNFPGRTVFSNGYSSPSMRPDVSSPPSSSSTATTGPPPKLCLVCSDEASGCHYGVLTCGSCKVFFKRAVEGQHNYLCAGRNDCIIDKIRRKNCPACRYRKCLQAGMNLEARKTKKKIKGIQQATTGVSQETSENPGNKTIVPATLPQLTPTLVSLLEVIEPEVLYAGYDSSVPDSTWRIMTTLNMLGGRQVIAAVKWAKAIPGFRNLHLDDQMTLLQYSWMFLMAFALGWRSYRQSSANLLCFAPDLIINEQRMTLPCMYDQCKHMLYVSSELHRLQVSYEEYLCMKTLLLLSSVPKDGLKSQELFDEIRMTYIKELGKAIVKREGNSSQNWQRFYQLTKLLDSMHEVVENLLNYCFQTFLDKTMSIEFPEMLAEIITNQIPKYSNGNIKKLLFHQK
Voltage-gated inwardly rectifying potassium channel KCNH2 (Homo sapiens), sequence (Q12809 whole entry, looked up): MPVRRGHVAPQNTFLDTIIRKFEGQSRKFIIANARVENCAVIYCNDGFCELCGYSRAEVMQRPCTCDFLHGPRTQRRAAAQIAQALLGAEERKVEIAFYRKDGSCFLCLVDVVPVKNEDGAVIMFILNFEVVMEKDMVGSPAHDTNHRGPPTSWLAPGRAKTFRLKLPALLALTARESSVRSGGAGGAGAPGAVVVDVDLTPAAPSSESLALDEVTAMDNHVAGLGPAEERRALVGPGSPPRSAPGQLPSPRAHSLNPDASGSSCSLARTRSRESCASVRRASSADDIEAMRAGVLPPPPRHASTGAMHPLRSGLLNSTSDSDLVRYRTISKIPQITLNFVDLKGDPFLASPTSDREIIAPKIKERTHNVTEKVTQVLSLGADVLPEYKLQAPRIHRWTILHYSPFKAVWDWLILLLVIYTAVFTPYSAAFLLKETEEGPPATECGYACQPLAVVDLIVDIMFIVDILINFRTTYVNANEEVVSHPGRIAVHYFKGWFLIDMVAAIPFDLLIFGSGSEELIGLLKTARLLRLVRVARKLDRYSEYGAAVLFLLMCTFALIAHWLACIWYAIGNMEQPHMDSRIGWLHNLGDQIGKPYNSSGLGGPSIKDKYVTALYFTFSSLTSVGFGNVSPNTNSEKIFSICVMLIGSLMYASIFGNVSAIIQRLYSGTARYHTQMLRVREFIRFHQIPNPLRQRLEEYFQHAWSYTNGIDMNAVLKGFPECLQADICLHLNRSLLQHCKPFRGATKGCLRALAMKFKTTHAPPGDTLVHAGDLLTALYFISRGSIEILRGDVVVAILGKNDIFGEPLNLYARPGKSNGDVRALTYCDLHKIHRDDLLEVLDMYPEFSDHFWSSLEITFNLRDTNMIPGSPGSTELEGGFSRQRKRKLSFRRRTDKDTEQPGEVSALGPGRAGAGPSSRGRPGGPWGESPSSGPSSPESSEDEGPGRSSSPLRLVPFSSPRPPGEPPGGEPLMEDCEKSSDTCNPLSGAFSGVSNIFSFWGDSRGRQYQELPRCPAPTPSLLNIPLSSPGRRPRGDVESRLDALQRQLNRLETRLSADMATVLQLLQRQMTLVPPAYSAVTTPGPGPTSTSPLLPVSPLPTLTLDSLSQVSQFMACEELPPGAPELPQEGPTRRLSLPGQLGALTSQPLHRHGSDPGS

CS(=O)(=O)N1CCC2(CC1)CN(Cc1ccncc1)C2
27.2%: max response [11, 20]
inactive: Potency [1] > 20 µM | Potency [2] > 11.4 µM | outcome [3] | Potency [4] | activity change, negative = inhibition ([5]; at 7.69 µM (top of the series)) 6.37% | outcome [6] | Potency [7] > 46 µM | outcome [8] | Potency [9] | Potency [10] | activity change, negative = inhibition ([11]; at 57.5 µM (top of the series)) 4.09%
21.7%: max response [11, 19]

c1cc(CN2CCC3(CCNCC3)CC2)ccn1
18.5%: max response [11, 20]
10.7%: max response [11, 19]
inactive: Potency [1] > 20 µM | Potency [2] > 11.4 µM | outcome [3] | Potency [4] | activity change, negative = inhibition ([5]; at 7.69 µM (top of the series)) -8.56% | outcome [6] | Potency [7] > 46 µM | outcome [8] | Potency [9] | activity change, negative = inhibition ([11]; at 57.5 µM (top of the series)) 4.55%

C[N+]1([O-])[C@@H]2CC(OC(=O)[C@@H](CO)c3ccccc3)C[C@@H]1[C@H]1O[C@H]12 (stereo partly drawn)
active: activity change, negative = inhibition ([5]; at 7.69 µM (top of the series)) -78.2% | activity change, negative = inhibition ([5]; at 17.2 µM (top of the series)) -52.1%
inactive: Potency [2] > 11.4 µM | outcome [3] | Potency [4] | outcome [6] | Potency [12] > 20.6 µM and > 46 µM | Potency [7] > 20.6 µM and > 9.22 µM | outcome [8] | Potency [9] | activity change, negative = inhibition ([11]; at 25.7 µM (top of the series)) 0.148% | Potency [13]
26%: max response [11, 19]
27.4%: max response [11, 20]

O=S1OCC2C(CO1)C1(Cl)C(Cl)=C(Cl)C2(Cl)C1(Cl)Cl (stereo not drawn)
-0.733%: max response [11, 19]
active: Potency [17] 28.2 µM
5.32%: max response [11, 20]
inactive: Potency [10] | Potency [14] | Potency [15] | activity change, negative = inhibition ([11]; at 57.5 µM (top of the series)) 5.66% | outcome [16] | Potency [13]

COC(=O)NC(=S)Nc1ccccc1NC(=S)NC(=O)OC
8.02%: max response [11, 19]
inactive: outcome [8] | Potency [18] | Potency [14] | Potency [15] | activity change, negative = inhibition ([11]; at 57.5 µM (top of the series)) 3.23% | outcome [16] | Potency [13] | Potency [17]
10.3%: max response [11, 20]
